# Source: PubChem (National Center for Advancing Translational Sciences (NCATS))
# The list is not random: actives were taken first. Their share in the collection is about 8%.
# Marburg entry inh: blocks Marburg virus binding to or entry into cells; Potency, µM (top dose mostly 37.8 µM), without a hit: at the highest dose activity change, negative = inhibition, hits mostly inhibitors; 1.8% of 300,000 active; Marburg virus pseudotyped entry inhibition, cell reporter; calls by dose curve; tested in HEK293 cells; also: potency is read from the fitted curve at half-maximal effect; % is scaled to controls: 0 for no effect and ±100 for the full control effect
# SARS PLP yeast: blocks SARS-CoV papain-like protease in a yeast assay | S. cerevisiae expressing SARS-CoV PLpro, growth rescue | Potency, µM (titrated, usually from 32.9 µM), without a hit: at the highest dose activity, positive = growth rescue, hits mostly activators | 0.19% of 330,000 active | AID 485353; calls by dose curve; also: potency is read from the fitted curve at half-maximal effect; 0% is about no effect; nearly all actives have a fitted effect of over 55% in size
# HCMV antiviral: human cytomegalovirus inhibition | HFF cells, HCMV-luciferase reporter, 72 h; hits give low values | activity change, negative = inhibition, % at 57.5 µM | 4.5% of 410,000 active | AID 1259415; in the data active = activity change below about -60%; inconclusive = no clear call, values can overlap the other calls; inactive = above about -39%; also: % is scaled to controls: 0 for no effect and ±100 for the full control effect
#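 Inhibition of viral replication was scored as loss of reporter luminescence in HFFs infected with HCMV-luciferase (MOI 1 PFU/cell) for 72 h; compounds tested at 2 doses, normalized to buffer and Salinomycin controls.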
# LASV entry inh: blocks Lassa virus binding to or entry into cells; Lassa virus pseudotype entry inhibition, cell reporter; Potency, µM (series often up to 37.9 µM), for the others: top-dose activity change, negative = inhibition, most hits filed as inhibitors; 1.2% of 300,000 active; AID 540256; calls by dose curve; tested in HEK293 cells; also: potency is read from the fitted curve at half-maximal effect; % is scaled to controls: 0 for no effect and ±100 for the full control effect; nearly all actives have a fitted effect of over 50% in size
# HCV inhibitor: HCV inhibition; Huh7.5.1 HCVcc-Cre infection, luciferase reporter, 44 h; Potency, µM (titrated, usually from 41.8 µM), for the others: at the top dose activity change, negative = inhibition, most hits filed as inhibitors; 3.4% of 340,000 active; AID 651820; active = well fitted inhibition curve with a large enough effect; inconclusive = small, poorly fitted or top-dose-only effect, or another doubt; inactive = no such curve, though single readings can be large or run the other way; also: potency is read from the fitted curve at half-maximal effect; % is scaled to controls: 0 for no effect and ±100 for the full control effect
#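 Cells (1,000/well) were plated 4 h before compound, then infected with HCVcc-Cre virus (~0.5 moi). After 44 h further culture, infection was read as luciferase luminescence following a 15 min substrate incubation at room temperature.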
# FMDV inh: blocks foot and mouth disease virus; FMDV antiviral cell-based qHTS; Potency, µM (series often up to 57.9 µM), for the others: at the highest dose activity change, negative = inhibition, most hits filed as inhibitors; 1.2% of 410,000 active; AID 1159524; calls by dose curve; tested in HEK293T cells; also: read-out not given here; potency is read from the fitted curve at half-maximal effect; % is scaled to controls: 0 for no effect and ±100 for the full control effect; nearly all actives have a fitted effect of over 45% in size
# * hit, by the source's call; u = inconclusive; x = not tested or not shown; [ ] = remark or other dose.
SMILES,Marburg entry inh,SARS PLP yeast,HCMV antiviral,LASV entry inh,HCV inhibitor,FMDV inh
Cc1cccc(N2CCN(C(=O)C3CCN(c4nnc(-n5cccc5)s4)CC3)CC2C)c1 (centres undefined),22.3%,-13.9%,-4.9,-17.1%,u,15.8µM*
Fc1ccccc1Cn1cc(C(=S)N2CCOCC2)c2ccccc21,x,2.0%,-24.2,x,-21.3%,34.1%
Cn1c(=O)c2[nH]c(CCCCCCCc3nc4ccccc4[nH]3)nc2n(C)c1=O,u,x,-67.1*,-37.9%,8.91µM*,15.8µM*
C=CCn1c(C)cc(C(=O)CN2NS(=O)(=O)c3ccccc3C2=O)c1C,x,7.9%,-73.8*,x,u,5.4%
Cc1ccc(OCCC(=O)N(Cc2ccccc2)c2c(N)n(Cc3ccccc3)c(=O)[nH]c2=O)cc1,u,-1.0%,-81.1*,u,11.2µM*,-23.8%
Cc1ccc(CNc2nc(NCC3CC3)nc3ccsc23)c(C)c1,x,x,-77.1*,x,x,u
Nc1c(N(CCO)C(=O)COc2ccc(Cl)cc2)c(=O)[nH]c(=O)n1Cc1ccccc1,0.2%,-2.4%,u,u,1.7%,-14.6%
CCOC(=O)NC(=O)/C(C#N)=N\Nc1ccc(Cl)cc1,5.5%[46.1 µM],-1.2%,-8.1,10.5%,0.6%,-2.1%
CCC1C=CC=CC[C@H](C)[C@@H](O)[C@](C)(O)C(=O)[C@@H](C)[C@H](O)[C@@H](C)C(=O)[C@H](C)[C@@H](O)[C@H](C)C=CC(=O)OC2[C@@H](C)C(CC1)OC1(CC[C@@H](C)C(C[C@H](C)O)O1)[C@@H]2C (some centres undefined),x,1.2%,x,x,0.891µM*,x
COc1ccc(-n2c(CNC(=O)c3cccc4ccccc34)nnc2SC)cc1,x,x,x,x,x,5.1%
Cc1nc2nc(-c3cccs3)cn2nc1C,u,-1.1%,150.4,10.3µM*,7.8%,1.0%
COc1cc(-n2c(C)nc3cc(C(=O)NCC4CCCO4)ccc32)cc(OC)c1OC (centres undefined),x,9.4%,15.5,x,5.0%,-6.5%
O=[N+]([O-])c1nn(-c2ccccc2)n(O)c1=NCCc1ccccc1,u,-65.2%,-37.1,u,11.2µM*,8.6%
COc1cc(-c2cc(-c3ccc(O)cc3)nc(N)c2C#N)ccc1O,u,-0.8%,-70.3*,u,u,-12.9%
O=C1CC(c2ccccc2)CC2=C1C=Nc1ccccc1N2 (centres undefined),u,-1.0%,-76.8*,u,-27.4%,u
COc1ccc(Cl)cc1NC(=O)Cc1ccc(NC(=O)N2CCCCc3ccccc32)cc1,x,x,19.2,-4.2%[46.1 µM],x,-14.6%
COc1ccc(C2=NCC(=S)Nc3ccc(Cl)cc32)cc1Cl,x,-0.9%,-62.8*,x,-12.9%,u
Cn1c(/C(C#N)=C/c2ccc(C(F)(F)F)cc2)nc2ccccc21,x,x,18.6,10.2%[46.1 µM],x,-19.6%
O=C(/C=C/c1ccc2c(c1)OCO2)Nc1nncs1,x,0.0%,77.1,x,0.0%,57.8%
O=Cc1cn(Cc2c(F)cccc2Cl)c2ccccc12,x,-0.6%,-14.4,x,10.3%,u
O=C(c1[nH]ncc1-c1cccc(Br)c1)C1CO1 (centres undefined),u,0.3%,15.3,u,u,35.5µM*
COc1ccccc1CNC(=O)Cn1c(-c2cccs2)cc2cc(F)ccc21,x,x,-8.1,19.0%[46.1 µM],x,-3.0%
COc1ccc(N2Cc3ccccc3C2=NC(=O)c2cccc([N+](=O)[O-])c2)cc1,2.8%,7.6%,-28.7,17.8%,0.1%,19.9%
CCN(C(=O)CN1CCCCCC1)c1c(N)n(Cc2ccccc2)c(=O)[nH]c1=O,8.6%,-0.6%,u,12.6%[46.1 µM],32.7%,-10.6%
COc1ccccc1C(=O)NCC(=O)N/N=C/c1cc(Br)ccc1OCc1ccccc1,u,17.1%,u,u,10µM*,u
SMILES,Marburg entry inh,SARS PLP yeast,HCMV antiviral,LASV entry inh,HCV inhibitor,FMDV inh
CO[C@H]1[C@H](NC(=O)c2ccco2)c2ccccc2C12CCN(Cc1cnc(N(C)C)s1)CC2,x,x,x,x,x,-15.6%
Cc1ccc(CNC(=O)CSc2c3c(nc4cc(Cl)ccc24)CCCC3)o1,u,-18.1%,6.4,20.6µM*,4.47µM*,28.2µM*
COc1cc(OC)c(N(C)C(=O)Cn2ncc3c([nH]c4ccccc43)c2=O)cc1Cl,x,x,19.2,-5.4%[46.1 µM],x,-26.2%
COc1ccc(NC(=O)c2ccc3c(SCC(=O)O)c4c(nc3c2)CCCC4)c(OC)c1,21.9%[46.1 µM],1.0%,-25.3,6.7%[46.1 µM],0.9%,-23.2%
CCOC(=O)C(Cc1ccccc1)(Nc1ccc(OC)cc1)C(O)c1ccc([N+](=O)[O-])cc1 (centres undefined),x,x,-3.0,x,x,x
N#C/C(=N\Nc1ccc(Cl)cc1)C(=O)c1ccccc1,11.2µM*,-28.7%,-98.8*,u,22.4µM*,u
O=Cc1cn(Cc2ccccc2F)c2ccccc12,u,5.0%,-91.5*,u,15.2%,-7.8%
CCc1nc(SCC(=O)N2CCN(c3ccccc3)CC2)c2oc3ccccc3c2n1,u,4.6%,-18.0,-20.0%,10µM*,u
COCc1cc(C)nc(SCC[N+](C)(C)CC(=O)Nc2ccccc2)c1C#N,-2.3%[46.1 µM],3.2%,-29.6,6.3%,28.2%,-5.3%
COc1cc(OC)nc(Nc2nc(C(N)Cc3ccc(C(F)(F)F)cc3)cs2)n1 (centres undefined),x,x,-85.2*,x,x,-23.1%
Cc1ccccc1OCCC(=O)N(Cc1ccccc1)c1c(N)n(Cc2ccccc2)c(=O)[nH]c1=O,3.7%,-10.4%,x,11.2µM*,u,0.0%
COc1ccc(C(CNC(=O)c2oc3ccc(C)cc3c2C)N2CCOCC2)cc1 (centres undefined),-6.8%[46.1 µM],x,-1.3,u,x,-23.7%
COc1ccc(C(=O)Nc2ccccc2C(=O)N/N=C/c2cccc3ccccc23)cc1,u,-0.9%,30.2,u,-15.4%,0.316µM*
O=C(N/N=C/c1ccccc1)c1sccc1OCc1ccc(F)cc1,u,-3.0%,-62.3*,-12.2%,u,-9.5%
Cc1cc2nc(-c3cc4ccccc4[nH]3)c(=O)n(/C=C(/c3ccccc3)n3c(=O)[nH]c4ccccc43)c2cc1C,x,x,10.1,x,x,x
c1cnc2nc(-c3ccc4c(c3)OCO4)cn2c1,u,-3.1%,190.1,-29.1%,1.4%,45.3%
CCCS(=O)(=O)NC(=O)C1(C)CCCN(C(=O)CCc2ccccc2)C1 (centres undefined),x,x,-65.1*,x,x,x
Cc1cnc(C)c(-c2cccc3c2OC(CNC(=O)/C=C/c2ccncc2)C3)n1 (centres undefined),x,x,x,x,x,-8.9%
CC(=O)Nc1ccc(NC(=O)C(C)OC(=O)/C=C/c2cn(-c3ccccc3)nc2-c2cccnc2)cc1 (centres undefined),u,20.7%,-94.1*,u,u,u
COc1ccc(N/C(C)=C2/C(=O)C(=O)N(CCO)C2c2ccc([N+](=O)[O-])cc2)cc1 (centres undefined),1.1%,6.4%,-98.9*,-14.1%,-7.0%,-15.7%
COc1ccc2nc(-c3cccc(N)c3)[nH]c2c1,10µM*,-22.8%,39.9,11.2µM*,-15.7%,0.0%
Cc1cc(C(=O)N/N=C/c2cccc3ccccc23)c(C)o1,7.94µM*,-2.2%,43.8,-0.5%[46.1 µM],-20.0%,38.6%
N#CCCn1cc(C(=O)Nc2ccc([N+](=O)[O-])cc2)c(-c2ccc3c(c2)OCCO3)n1,10.7%,-12.0%,-66.9*,u,-13.0%,25.8%
